The values that follow come from PubChem BioAssay.

In the assay the target is Fibroblast growth factor 2 (Homo sapiens) (UniProt P09038). In words: FGF2 binders on small-molecule microarrays, primary screen, biochemical, small-molecule microarray, 635/667 nm fluorescence (AID 1133). Conditions: small-molecule microarray binding, FGF2, fluorescence 635/667; higher = more signal.
Sequence of Fibroblast growth factor 2 (Homo sapiens) (P09038 whole entry, looked up): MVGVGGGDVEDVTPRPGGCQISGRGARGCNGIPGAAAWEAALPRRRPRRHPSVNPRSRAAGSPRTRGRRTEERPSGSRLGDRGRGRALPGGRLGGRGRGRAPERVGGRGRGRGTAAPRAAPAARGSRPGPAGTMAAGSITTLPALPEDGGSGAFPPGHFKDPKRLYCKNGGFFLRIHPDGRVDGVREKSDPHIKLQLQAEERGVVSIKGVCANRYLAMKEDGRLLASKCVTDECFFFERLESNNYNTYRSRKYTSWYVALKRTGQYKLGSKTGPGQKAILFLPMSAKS
Compound `Cc1ccc(S[C@]2(C(=O)NCC(F)(F)F)CC(=O)N(Cc3ccccc3)[C@@H]2c2ccc(CO)cc2)cc1` showed a composite z-score of -0.683.
The compound `O=C1O[C@@H](c2ccccc2)[C@@H](c2ccccc2)N2[C@@H](c3ccccc3OCCO)[C@]3(C(=O)Nc4ccccc43)[C@@H](C(=O)NC[C@H](O)c3ccccc3)[C@H]12` came in with a composite z-score of -0.452.
`COc1ccc([Si](C)(C)[C@@H]2[C@@H](CC(=O)N3CCC[C@H]3CO)O[C@]3(C(=O)N(Cc4ccc(N5C(=O)c6cccc7cccc5c67)cc4)c4ccccc43)[C@H]2C)cc1` showed a composite z-score of 1.54.
`O=C1NC(=O)C2C1C=CC(C(O)c1ccc(Br)cc1)N2Nc1ccccn1` (stereo not given) gave a composite z-score of 0.657.
As for `O=C1C2C=CC(C(O)c3cc(C(F)(F)F)cc(C(F)(F)F)c3)N(Nc3ccc([N+](=O)[O-])cc3)C2C(=O)N1c1ccccc1` (stereo not given), the composite z-score was determined as 0.4.
`O=C1O[C@@H](c2ccccc2)[C@@H](c2ccccc2)N2[C@@H](c3ccccc3OCCO)[C@]3(C(=O)Nc4ccc(C#CCCO)cc43)[C@@H](C(=O)Nc3nc4ccccc4s3)[C@H]12`: the composite z-score came out at 0.737.
Compound `COc1ccccc1CN1C(=O)c2ccccc2[C@](Cc2ccccc2I)(C(=O)NC(C)C)[C@@H]1c1ccc(CO)cc1` gave a composite z-score of 0.506.
`COC(=O)C(CC#Cc1ccc2c(c1)[C@]1(C(=O)N2)[C@H](C(=O)O)[C@H]2C(=O)O[C@H](c3ccccc3)[C@H](c3ccccc3)N2[C@@H]1c1ccccc1OCCO)C(=O)OC` returned a composite z-score of 0.838.
`CC(C)NC(=O)[C@@]1(C)c2ccccc2C(=O)N(C(C)C)[C@H]1c1ccc(CO)cc1`: the composite z-score was -0.516.
`NCCCCCCNC(=O)[C@@H]1C[C@@H]2C(=O)N3CCC[C@H]3C(=O)N2[C@@H]1c1ccc(O)cc1` had a composite z-score of 1.29.
